Usually inhibition stands for the change of the read-out against control, counted positive when it falls.

The text below walks through data of PubChem BioAssay AID2069 (Sanford-Burnham Center for Chemical Genomics, 2009).

The whole screen tested about 1,200 compounds, of which about 210 (18%) were called active. A selection follows. Values without a mark were called inactive. No stated cut-off is given here; in the data, active means inhibition above about 30%; inactive means the rest.

This assay in a line: fluorescence readout artefact check – biochemical, HTRF, uHTS, artefact control for SUMOylation inhibitor project, confirmation (AID 2069). To be noted: HTRF interference counterscreen, at 35 µM, stronger effect = higher value. A general note: TR-FRET usually uses a lanthanide donor and a delayed reading to cut background.
In the case of `Nc1ccc2c(c1)sc1ccccc12`, the inhibition is -9.65%.

Turning to `O=C(c1csc(Nc2cccc3ccccc23)n1)N1CCCC1`, the inhibition was 23.1%.

As for `CC(=O)Nc1ccc(-c2cn3cccnc3n2)cc1`, the inhibition is 52.3% (active).

Consider `O=C1C(C2=NC(c3ccccn3)C3C(=O)N(c4ccc(Cl)cc4Cl)C(=O)C23)=C(O)c2ccccc21` (stereo unspecified), for which the inhibition is 2.95%.

Take `C/C(=N\OCc1nc2ccccc2c(=O)n1/N=C/c1cc(C)cc([N+](=O)[O-])c1O)c1ccccc1`: the inhibition is -17%.

`CCCCCCC(C)OC(=O)c1ccccc1C(=O)O` (stereo unspecified): the inhibition was 3.05%.

On to `CC1CCN(C2=C(NS(=O)(=O)c3ccc(Br)cc3)C(=O)c3ccccc3C2=O)CC1`, for which the inhibition is 7.4%.

In the case of `O=C(NC(=S)Nc1cccc2c(O)cccc12)c1ccco1`, the inhibition is -6.9%.

Consider `O=C(O)c1ccc(/C=N/NC(=O)c2ccc(CN3c4cccc5cccc(c45)S3(=O)=O)cc2)cc1`, for which the inhibition was 18.2%.

In the case of `CCOc1cc(/C=N/N=C(\N)c2nonc2N)cc(Br)c1OCc1cccc2ccccc12`, the inhibition is 0.3%.

With `CC(=O)NC1C(=O)N(CCN2CCOCC2)c2ccc(Br)cc21` (stereo unspecified), the inhibition is 32.2% (active).

Consider `O=C(Nc1cccnc1)c1cc2cc(Br)ccc2oc1=O`, for which the inhibition was -1.65%.

With `COc1ccc(/C=C(\C#N)C(=O)OCC(=O)NCc2ccccc2Cl)cc1`, the inhibition was 6.4%.

Consider `COc1cc2c(C#N)c(N3CCCCC3)nc(N)c2c(N)n1`, for which the inhibition was 25.2%.

`O=C(NNc1cc(N2CCOCC2)nc(N2CCOCC2)n1)c1ccc([N+](=O)[O-])cc1`: the inhibition was 1.6%.

As to `Cc1ccccc1N=Cc1cc2c(cc1[N+](=O)[O-])OCO2`, the inhibition was -2.65%.

In the case of `COc1ccc(-c2nc3ccncc3[nH]2)cc1OC`, the inhibition was 46.5% (active).

As to `COc1ccc(-c2cc(C(F)(F)F)n3ncc(C(=O)NCc4ccco4)c3n2)cc1`, the inhibition is 44.1% (active).

`COc1ccccc1NC(=O)c1sc2ncn(CC(=O)Nc3ccccc3)c(=O)c2c1C`: the inhibition is 4.35%.

As to `CCCN(C(=O)c1cc2c(s1)CCC2)c1c(N)n(Cc2ccccc2)c(=O)[nH]c1=O`, the inhibition is -3.9%.

Regarding `COc1ccc(C2=NN(C(=O)CCCC(=O)O)C(c3cn(-c4ccccc4)nc3-c3ccccc3)C2)cc1` (stereo unspecified), the inhibition was 4.9%.

As to `Cc1cc(OC(C(=O)O)c2ccccc2)c2c(C)c(Cc3ccccc3)c(=O)oc2c1` (stereo unspecified), the inhibition was 21.4%.

Regarding `N=c1c(S(=O)(=O)c2ccccc2)cc2c(=O)n3ccccc3nc2n1Cc1ccco1`, the inhibition is 14.8%.

Regarding `CCOC(=O)c1c2ccc(OCC(=O)NN)cc2n2ccccc12`, the inhibition was 29.6%.

Consider `O=C(O)c1cccc(Cn2c(Cl)c(/C=N/NC(=O)c3cc4ccccc4cc3O)sc2=O)c1`, for which the inhibition was -2%.

As to `Cc1cc(/C=C2\SC(=S)NC2=O)c(C)[nH]1`, the inhibition was 3.5%.

Regarding `COc1ccccc1NC(=O)Nc1ccnn1Cc1cccs1`, the inhibition was 63.1% (active).

On to `COc1ccc2[nH]c3c(=O)n(CCCC(=O)NC4CCC(C)CC4)c(=S)[nH]c3c2c1` (stereo unspecified), for which the inhibition is 6.2%.

As to `Cc1ccc(S(=O)(=O)NNC(=S)Nc2c(Cl)cccc2Cl)cc1`, the inhibition was -4.65%.

Consider `CN(C)C=Nc1ccc2nc3c(cc2c1)[nH]c1ccccc13`, for which the inhibition was 53.9% (active).

In the case of `O=C1OC(Nc2ccc3ncccc3c2)c2ccccc21` (stereo unspecified), the inhibition was 24%.

In the case of `Cn1nccc1NC(=O)Nc1cccc(Cl)c1`, the inhibition is 42.6% (active).

On to `Nc1c(C(=O)Nc2ccc(F)cc2)sc2nc(-c3ccco3)ccc12`, for which the inhibition was 47% (active).

On to `COc1ccc(S(=O)(=O)N(C)c2ccc(C(=O)NCc3ccccn3)cc2)cc1`, for which the inhibition is -4.1%.

Turning to `COc1ccc(OC)c2c1C(=O)c1ccccc1C2=O`, the inhibition was 42.9% (active).

On to `Cc1ccc(S(=O)(=O)N2CCCCC2)cc1NC(=O)COC(=O)c1c(F)cccc1F`, for which the inhibition was -11.4%.

`O=C(NCc1ccccc1)Nc1cccn(Cc2ccccc2F)c1=O`: the inhibition was -6.7%.

Turning to `COc1ccc(-c2ccc(C(c3c(C)[nH][nH]c3=O)c3c(C)[nH][nH]c3=O)o2)c([N+](=O)[O-])c1`, the inhibition was 1.45%.

In the case of `COc1ccc(OC)c(-n2c(-c3cc(-c4ccco4)[nH]n3)n[nH]c2=S)c1`, the inhibition was 7.95%.

For the compound `N#Cc1c(-c2cccs2)nc(SCc2ccc(Cl)cc2)[nH]c1=O`, the inhibition was 21.6%.

For the compound `O=[N+]([O-])c1cccc(S(=O)(=O)Nc2nc3ccccc3nc2Nc2cccc(S(=O)(=O)N3CCCCC3)c2)c1`, the inhibition was -17.1%.

With `Cc1ccoc1C(=O)NCCCNC(=O)c1occc1C`, the inhibition is 0.95%.

For the compound `CCOC(=O)c1sc(NC(=O)c2cccc(S(=O)(=O)N3CCc4ccccc43)c2)c(C#N)c1C`, the inhibition was -22.4%.

For `Nc1c(C(=O)NCc2ccco2)c2nc3ccccc3nc2n1CCc1ccc(F)cc1`, the inhibition is 23.6%.

`COC1=C(Nc2ccccc2)C(=O)c2ccccc2C1=O`: the inhibition is -14.2%.

As to `CCOc1ccccc1Oc1c(C)oc2c(CN3CCN(C)CC3)c(O)ccc2c1=O`, the inhibition is 40.3% (active).

As for `Cc1ccc(NC(=O)CN2C(=O)S/C(=C\c3cc(Cl)c(OCC(=O)O)c(Cl)c3)C2=O)cc1`, the inhibition was 19.7%.

As for `CCc1ccc(NC(=S)Nc2cccc3cnccc23)cc1`, the inhibition was 3.45%.

Take `O=C1C=C(N2CCOCC2)c2ccccc2C1=O`: the inhibition was 51.9% (active).

For `Cc1cc(/C=C2\C(=N)N3N=C(c4ccco4)SC3=NC2=O)c(C)n1Cc1ccccc1`, the inhibition was 7.7%.

With `O=c1c2ccccc2nc2n1CCC2`, the inhibition is 31.4% (active).

Consider `O=[N+]([O-])c1ccc(C=Nc2cccc3ccccc23)s1`, for which the inhibition is 5.6%.

As for `COc1ccccc1CCNC(=O)CSc1ccc(-c2ccco2)nn1`, the inhibition is 14.2%.

For the compound `Cc1[nH]n(-c2ccccc2)c(=O)c1C(C[N+](=O)[O-])c1ccc(Br)cc1` (stereo unspecified), the inhibition was -5.3%.

With `Cc1ccc(/C=C2/SC(=S)N(c3ccc(S(=O)(=O)Nc4nccs4)cc3)C2=O)cc1`, the inhibition was -9.3%.

In the case of `CCC(C)(C)C1CCc2c(sc(NC(=O)c3ccccc3C(=O)O)c2C#N)C1` (stereo unspecified), the inhibition was 7.6%.

On to `COc1ccc(CCN2Cc3c(cccc3[N+](=O)[O-])C2=O)cc1OC`, for which the inhibition was -1.3%.

On to `NS(=O)(=O)c1ccc(-c2ccc(/C=C3\NC(=S)NC3=O)o2)cc1`, for which the inhibition is -17.4%.

Regarding `Cc1cc(C)c(S(=O)(=O)NCC23C=CC(O2)C2C(=O)N(c4ccccc4)C(=O)C23)c(C)c1` (stereo unspecified), the inhibition was -17.5%.

Consider `O=C(Nc1nnc(-c2ccccc2SCc2ccccc2F)s1)Nc1ccccc1F`, for which the inhibition is 0.75%.

In the case of `Cc1ccc(C)c(OCC(=O)Nc2nonc2NC(=O)COc2cc(C)ccc2C)c1`, the inhibition was -13.6%.

Regarding `Nc1c(C(=O)Nc2ccc(Br)cc2)sc2nc(-c3ccco3)ccc12`, the inhibition was 28.9%.

Regarding `CCOc1cc(CNc2ccc(N3CCN(C(C)=O)CC3)cc2)cc(Br)c1OC`, the inhibition was -8.4%.

`O=c1c2cc(N3CCOCC3)ccc2[nH]c(=S)n1Cc1ccccn1`: the inhibition was 56.3% (active).

As to `COc1cc(OC)c2c(O)c3c(c(-c4c5c(c(O)c6c(OC)cc(OC)cc46)CO[C@@H](C)[C@H]5O)c2c1)[C@H](O)[C@H](C)OC3`, the inhibition is 11%.

With `Cc1ccc(NC(=O)Nc2ccno2)cc1`, the inhibition is 48.2% (active).

`CC(C)c1ccc(S(=O)(=O)/N=C2/C=CC(=O)c3ccccc32)cc1`: the inhibition is 11.3%.

As for `COc1cc(/C=C2/C(=O)N(c3ccccc3)N=C2C)ccc1OS(=O)(=O)c1ccccc1`, the inhibition is -23.2%.

As for `Cc1c(C)c2cc(Cl)c(O)c(CN3CCN(C)CC3)c2oc1=O`, the inhibition was 30.6% (active).

Take `Cc1ccc(C)c(-c2nc3ccc(N)cc3[nH]2)c1`: the inhibition is 57% (active).

On to `O=C(c1cccn2c(=O)c3cc4ccccc4cc3nc12)N1CCN(c2ccccc2)CC1`, for which the inhibition is 7.35%.

Turning to `O=C(c1ccc2c(c1)[nH]c(=S)n1c3ccccc3nc21)N1CCN(c2ncccn2)CC1`, the inhibition is 11.9%.

For `O=C(Nc1ccc(F)cc1)C(=O)c1c(O)[nH]c2ccc([N+](=O)[O-])cc12`, the inhibition was -2.85%.

For `COc1ccc(-n2c(CNc3ccc(C)cc3)nnc2SCC(=O)Nc2nc(-c3ccccc3)cs2)cc1`, the inhibition is -1.4%.

Consider `N#CC(c1nc2ccccc2nc1N1CCCC1)S(=O)(=O)c1cccs1` (stereo unspecified), for which the inhibition was -0.1%.

Take `COc1ccc(C(N)c2nccc3cc(OC)c(OC)cc23)cc1OC` (stereo unspecified): the inhibition is -2.9%.

On to `COc1cc(/C=N/NC(=O)c2ccccc2O)ccc1OCC(=O)Nc1ccccc1`, for which the inhibition was 15.4%.

Regarding `CCCCCc1c2c(cc(O)c1C(=O)O)OC(=O)c1c(cc(OC)cc1C(=O)CCCC)O2`, the inhibition is 11.2%.

As for `CCc1ccc(/C=C2/SC(=S)N(CCC(=O)Nc3ccc(C(=O)O)cc3)C2=O)cc1`, the inhibition was 8.2%.

In the case of `COc1ccc(NC(=S)Nc2ccc3nsnc3c2)cc1`, the inhibition is 15.8%.

As to `Cc1ccc(O)c(CNc2cccc3cccnc23)c1`, the inhibition was -18.2%.

Regarding `Cc1ccccc1Nc1cc2ccccc2c(=O)[nH]1`, the inhibition was 25.8%.

Turning to `COc1ccccc1CCn1c(N)c(C#N)c2nc3ccccc3nc21`, the inhibition is 17.6%.

For the compound `Cc1ccc(/C=C2\SC(=S)N(/N=C/c3cc([N+](=O)[O-])ccc3O)C2=O)o1`, the inhibition is -7.65%.

As to `COc1cc2c(C#N)c(N3CCCC3)nc(N)c2c(N)n1`, the inhibition is 27.4%.

In the case of `CCN(CC)Cc1c(O)ccc2c(=O)c(Oc3ccccc3OC)coc12`, the inhibition is 42.6% (active).

`CC(=O)Nc1ccc2nc3ccccc3nc2c1`: the inhibition was 36.7% (active).

In the case of `Cc1cccc(C)c1OCC(=O)N=Nc1c(O)[nH]c2ccc(Br)cc12`, the inhibition was -1.15%.

Take `Nc1nc(-c2ccco2)c(-c2ccco2)s1`: the inhibition was -13.2%.

As for `NC1=NC(c2ccc(Cl)cc2)N(c2ccc(S(N)(=O)=O)cc2)C(N)=N1` (stereo unspecified), the inhibition is 6.2%.

Regarding `O=c1nc2s/c(=C\c3ccco3)c(=O)n2nc1Cc1ccc(F)cc1`, the inhibition was -3.1%.
